Assay outcomes (PubChem BioAssay)
A selection: hits, their analogues and other compounds. The true share with any hit is near 2.1%.
YB-1 expression: YB-1 expression inhibition; U2OS, qRT-PCR YB-1 vs CDIP delta delta Cp, 16 h; active compounds read high; zero = DMSO, each unit about twofold; delta delta Cp (YB-1 minus CDIP) (no concentration beside the values); 0.37% of 30,000 active; AID 434959;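 active = delta delta Cp rounded down to an integer at or above 3, about 3 SD of DMSO wells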;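 note: higher means less YB-1 transcript or more CDIP transcript relative to DMSO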
U2OS ROS induce: inducers of reactive oxygen species in cancer cells | ROS induction (% of piperlongumine), % at 10 µM | U2OS ROS induction, H2DCF-DA fluorescence | 2% of 46,000 active; in the data active = ROS induction above about 79%, passing the limit was not always enough; inconclusive = no clear call, values can overlap the other calls;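 note: 0% = DMSO vehicle median and 100% = reference compound median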
* = called active by the depositor; ? = inconclusive; nt = no result shown.

SMILES	YB-1 expression	U2OS ROS induce
C[C@H](CO)N1C[C@H](C)[C@@H](CN(C)Cc2ccc(-c3ccccc3)cc2)Oc2c(NS(=O)(=O)c3cccs3)cccc2C1=O	0.268	88.6*
C[C@H](CO)N1C[C@H](C)[C@@H](CN(C)Cc2ccc(C(F)(F)F)cc2)Oc2ccc(NS(=O)(=O)c3ccc(Cl)cc3)cc2C1=O	0.407	54.2
O=C(NCCOc1cccc(C(F)(F)F)c1)c1cccc(NC2=NC3CS(=O)(=O)CC3S2)c1 (stereo not given)	nt	-1.7
CCc1ccc2c(c1)=C(c1sc(N)nc1O)C(=O)N=2	-0.276	1.6
COC(=O)c1cc(NC(=O)CN(c2ccccc2F)S(C)(=O)=O)ccc1Cl	nt	0.5
C[C@@H]1CN([C@H](C)CO)C(=O)Cc2cc(NC(=O)Cc3cn(C)c4ccccc34)ccc2O[C@H]1CN(C)Cc1ccccc1	-0.342	2.6
COc1ccc2[nH]c3c(=O)n(CCC(=O)NCCc4ccc(OC)c(OC)c4)c(=S)[nH]c3c2c1	nt	-4.0
C[C@@H]1CN([C@H](C)CO)C(=O)c2cccc(NC(=O)c3ccc(-c4nccs4)cc3)c2O[C@H]1CN(C)Cc1ccc(C(=O)O)cc1	-0.409	7.9
COC(=O)c1ccccc1NC(=O)COc1ccc([N+](=O)[O-])c(C)c1	nt	137.9*
C[C@H](CO)N1C[C@H](C)[C@@H](CN(C)Cc2ccc(Oc3ccccc3)cc2)Oc2c(NC(=O)C3CC3)cccc2C1=O	-0.0893	84.4*
C[C@@H]1CCCCO[C@H](CN(C)Cc2ccc(C(F)(F)F)cc2)[C@@H](C)CN([C@H](C)CO)C(=O)c2cc(NC(=O)CCC(F)(F)F)ccc2O1	0.026	8.5
Cn1cnnc1-c1cccc(NC(=O)C(c2ccccc2)c2ccccc2)c1	nt	-23.5
O=C1/C(=C/c2ccc3ccccc3c2)COc2ccccc21	-0.219	102.7*
COc1ccc(-c2c(C)nn3c(N)c(-c4ccccc4)cnc23)cc1	nt	119.6*
COC(CNC(=O)Cc1ccc(-n2c(=O)[nH]c3ccsc3c2=O)cc1)OC	nt	-7.3
O=C(Cc1ccc(-n2c(=S)[nH]c3ccccc3c2=O)cc1)N1CCCC1	nt	-10.2
C[C@@H]1CN([C@@H](C)CO)C(=O)c2cccc(NC(=O)Nc3ccc(F)cc3)c2O[C@H]1CN(C)Cc1ccc2c(c1)OCO2	0.243	114.7*
Cc1noc(C)c1NC(=O)Nc1cccc2c1O[C@H](CN(C)Cc1ccc(Oc3ccccc3)cc1)[C@H](C)CN([C@@H](C)CO)C2=O	-0.113	-4.3
COc1cccc(-c2nc(S(=O)(=O)c3ccc(C)cc3)c(N(C)C)o2)c1	nt	-9.5
C[C@@H]1CN([C@H](C)CO)C(=O)c2cccc(NC(=O)c3ccc(-c4nccs4)cc3)c2O[C@H]1CN(C)Cc1ccc(C(F)(F)F)cc1	0.202	105.3*
CC1CCc2sc(NC(=O)C(Cc3ccccc3)Cc3ccccc3)c(C#N)c2C1 (stereo not given)	-0.0778	0.6
COc1ccc(S(=O)(=O)Nc2ccc3c(c2)C(=O)N([C@H](C)CO)C[C@@H](C)[C@H](CN(C)Cc2ccc(-c4ccccc4)cc2)O3)cc1	nt	14.0
C[C@@H]1CN([C@H](C)CO)C(=O)Cc2cc(NC(=O)Cc3cn(C)c4ccccc34)ccc2O[C@@H]1CN(C)Cc1ccc(Oc2ccccc2)cc1	0.0387	130.6*
CN1C(=O)C(CC(=O)Nc2ccc(F)cc2)N(Cc2ccccc2)C1=S (stereo not given)	nt	0.2
C[C@H]1CN([C@@H](C)CO)C(=O)c2cc(NC(=O)NC3CCCCC3)ccc2O[C@@H]1CN(C)Cc1ccc(-c2ccccc2)cc1	-0.711	136.7*
SMILES	YB-1 expression	U2OS ROS induce
COc1ccc(-c2c(C#N)c(SCC(=O)c3ccccc3)nc3c2C(=O)CC(C)(C)C3)cc1	nt	138.3*
C[C@@H]1CN([C@H](C)CO)C(=O)Cc2cc(NC(=O)Cn3cnnn3)ccc2O[C@@H]1CN(C)Cc1ccc(C(F)(F)F)cc1	0.14	86.8*
CC1CCCCN1S(=O)(=O)c1ccc(C(=O)Nc2nc3ccc4ccccc4c3s2)cc1 (stereo not given)	nt	13.1
O=S(=O)(CCN1CCN(C(c2ccccc2)c2ccccc2)CC1)c1ccc(Cl)cc1	nt	1.5
COc1ccc(CCC(=O)NCCc2cn3ccccc3n2)cc1	nt	-6.9
C[C@@H]1CCCCO[C@@H](CN(C)C(=O)C2CCCCC2)[C@@H](C)CN([C@H](C)CO)C(=O)c2cc(NS(=O)(=O)c3cccs3)ccc2O1	-0.245	108.6*
C[C@@H]1CN([C@H](C)CO)C(=O)Cc2cc(NS(=O)(=O)c3ccccc3)ccc2O[C@@H]1CN(C)S(=O)(=O)c1ccccc1	-0.107	13.2
N#CCCN1CCn2c3ccc(C4CCCCC4)cc3c3cccc1c32	nt	17.8
C[C@@H]1CN([C@@H](C)CO)C(=O)c2cccc(NS(=O)(=O)c3cccs3)c2O[C@@H]1CN(C)Cc1ccc(-c2ccccc2)cc1	-0.353	37.5
C=C1C(=O)O[C@H]2[C@H]1[C@H](O)CC(=C)[C@@H]1CC(=O)C(C)[C@H]21 (stereo not given in full)	-0.134	?
COc1ccccc1CN(C)C[C@H]1OCc2cnnn2CCCC(=O)N([C@H](C)CO)C[C@H]1C	-0.246	113.3*
Cc1cc(C)c2c(n1)sc1c(=O)n(Cc3ccccc3Cl)nnc12	nt	81.2*
CC(C)(C)c1ccc(N2C(=O)CCC2=O)cc1	-0.0569	-0.8
CC(C)CCNC(=O)c1cnn2c(C(F)(F)F)cc(-c3ccco3)nc12	nt	119.1*
O=C(Nc1nc2nc(-c3ccccc3)cc(-c3ccccc3)n2n1)c1ccccc1	nt	63.7
CC1=NN(c2ccccc2)C(=O)C1C(=O)c1ccccc1Br (stereo not given)	nt	0.6
